Screens: PubChem BioAssay, several laboratories
CYP2C9 inhib: human CYP2C9 inhibition; P11712; CYP2C9 Supersomes, luciferin-H conversion, luminescence; 96,000 compounds, 20% hits; inhibition, % at 5 µM;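 active = blocking of liver enzyme CYP2C9 beyond about 50% at 5 µM, limit read from the data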
CYP2C9 activ: activators of human CYP2C9. AID 1024. activation factor at 5 µM. 96,000 compounds, 1.4% hits. recombinant CYP2C9, luciferin-H conversion, luminescence; stronger effect = higher value; factor 1 = untreated enzyme, 0 = blocked. P11712;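 active = activation factor of 2 or more for CYP2C9 at a 5 µM dose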
CYP2C19 inh: blocks human cytochrome P450 2C19; 96,000 compounds, 21% hits; CYP2C19 Supersomes, luciferin-H EGE luminescence, 30 min; inhibition, % at 5 µM; P33261;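 active = CYP2C19 inhibition above a set limit at 5 µM in the primary screen, cut at about 50% in these data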
Cav32 inh: blocks human Cav3.2 T-type calcium channel. Cav3.2-expressing cells, Fluo-4 calcium fluorescence FDSS; stronger effect = lower value. B-score at 10 µM. 100,000 compounds, 4% hits. AID 449739;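 active = single-dose well whose peak fluorescence ratio is a statistical outlier from its plate by either plate-standardised score or position-corrected B-score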
CYP2C19 act: increases human CYP2C19 enzyme activity | 96,000 tested, under 10 active | P33261 | activation factor at 5 µM | AID 1025 | recombinant CYP2C19, luciferin-H EGE luminescence; stronger effect = higher value; 0 = fully inhibited enzyme, 1 = untreated enzyme;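 active = activation factor of at least 2 at 5 µM in the primary screen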
Numbers stand for hits; . = inactive; / = no result given. Rows were chosen to be rich in hits. Some 27% of all compounds tested hit in one or more screens of this group.

SMILES | CYP2C9 inhib | CYP2C9 activ | CYP2C19 inh | Cav32 inh | CYP2C19 act
Cc1cc(C)cc(Oc2cc(NC(=O)c3cn(C)nc3C)cc([N+](=O)[O-])c2)c1 | . | . | . | . | .
COC(=O)[C@H]1C[C@@H]1[C@H](NC(=O)c1cnccn1)c1ccccc1 | / | / | / | . | /
CCn1c(-c2cccnc2Cl)nc2ccccc21 | . | . | . | / | .
COc1ccc(CCC(C)NC2C3CC4CC(C3)CC2C4)cc1 (stereo not drawn) | . | . | . | / | .
CCCn1c(N2CCN(CC(=O)c3c(C)n(C)c4ccccc34)CC2)nc2c1c(=O)[nH]c(=O)n2C | . | . | . | 3.1 | .
Cc1ccc(OCc2nnc(SCC(=O)NCc3ccccc3)n2C)cc1 | . | . | . | . | .
CCn1c(SCC(=O)NCCOc2ccccc2)nc2ccccc2c1=O | 56.7 | . | 68.6 | . | .
N#CCCN1CCN(C(=S)c2ccc(-c3cc(Cl)ccc3Cl)o2)CC1 | . | 2.7 | . | / | .
CCOC(=O)c1sc(NC(=O)C(CC)OC(=O)C(CC(C)C)NC(=O)c2ccccc2)nc1C (stereo not drawn) | . | . | 55 | -4 | .
Cc1cc(NC(=O)c2ccc(COc3ccc(Cl)c(C)c3)o2)no1 | . | . | . | . | .
C/C=C1\COC(C(=O)NCc2ccccc2)(C(F)(F)F)C=C1C=C(C)C (stereo not drawn) | / | / | / | . | /
O=[N+]([O-])c1ccc(Sc2cccc3cccnc23)c([N+](=O)[O-])c1 | . | . | . | . | .
Cc1ccc(NC(=O)C2C(c3ccccc3)C=CC(c3ccccc3)C2C(=O)O)cc1 (stereo not drawn) | . | . | . | . | .
CC(C)OCCCNC(=O)c1cccs1 | . | . | . | . | .
O=S(=O)(N/N=C/c1cn(Cc2ccccc2)c2ccccc12)c1ccccc1 | 87 | . | . | . | .
Cc1cnc(Nc2nc3ccccc3o2)nc1C(=O)Nc1cccc(C(F)(F)F)c1 | . | . | . | -6.14 | .
CC(Sc1cccc(C(F)(F)F)c1)C(=O)NC(N)=O (stereo not drawn) | . | 2.4 | . | . | .
Cc1ccccc1-n1c(Cc2cccs2)n[nH]c1=S | . | . | . | . | .
Cc1cc2ccccc2n1CCNC(=O)c1ccc(S(=O)(=O)N2CCCCC2)cc1 | 90 | . | . | . | .
COc1cc(NC(C)C(=O)N2CC(C)OC(C)C2)cc(OC)c1 (stereo not drawn) | . | . | . | . | .
COC(=O)C(CC(C)C)NC(=O)CSc1nc(-c2ccccc2)c(C#N)c(=O)[nH]1 (stereo not drawn) | 88.3 | . | 65.4 | . | .
CN(C)CCN1C(=O)C(=O)/C(=C(/O)c2ccc(F)cc2)C1c1ccccc1F (stereo not drawn) | . | . | . | . | .
O=C(c1ccco1)N1CCN(C(c2ccc(F)cc2)c2nnnn2CC2CCCO2)CC1 (stereo not drawn) | . | . | . | . | .
O=C(CSc1nnc(-c2ccccc2)n1Cc1ccco1)Nc1ccc2c(c1)OCCO2 | 55 | . | 56 | . | .
CCN1CCN(c2nc3ccccc3nc2C(C#N)S(=O)(=O)c2ccc(C)cc2)CC1 (stereo not drawn) | . | . | . | / | .
SMILES | CYP2C9 inhib | CYP2C9 activ | CYP2C19 inh | Cav32 inh | CYP2C19 act
CCn1nnc(-c2ccccc2NC(=O)c2cnccn2)n1 | / | / | / | . | /
Cc1ccccc1NC(=O)CN(C)S(=O)(=O)c1cccc2cccnc12 | 88 | . | 72 | . | .
Cc1ccc(CN2CCN(CC(=O)NC(C)CCc3ccccc3)C2=O)cc1 (stereo not drawn) | 67 | . | 58 | -5.7 | .
CSc1nc(N)nc(-c2cccs2)c1C#N | 58 | . | 78 | . | .
CCOc1ccc(-n2nnc3c(=O)n(C/C=C/c4ccccc4)cnc32)cc1 | . | . | . | . | .
CCOC(=O)c1c(NC(=O)CSc2nnc(C)s2)sc2c1CCC(CC)C2 (stereo not drawn) | / | / | / | . | /
CCOc1ccc(C2Sc3ccccc3NC3=C2C(=O)OC3)cc1 (stereo not drawn) | 56 | . | 68 | -4.1 | .
COc1cccc(S(=O)(=O)Nc2ccc3sc(C)nc3c2)c1 | 95 | . | 100 | / | .
Cc1ccccc1NC(=S)NC(=O)c1cc(-c2ccccc2)nc2ccccc12 | . | . | . | . | .
COc1ccc(NS(=O)(=O)c2cc(C)ccc2C)cc1 | 72 | . | 82 | . | .
O=S(=O)(c1ccc(-n2cnnn2)cc1)N(C1CCCCC1)C1CCCCC1 | . | . | . | . | .
COc1ccccc1NC(=O)N1CCN(c2cccc(C(F)(F)F)c2)CC1 | . | 2.1 | 85 | . | .
O=S(=O)(CCSc1ccccn1)c1nc2ccccc2s1 | . | . | . | . | .
Cc1c(C(=O)OC(C)C)[nH]c2c1C(=O)CC(C)(C)C2 | 76 | . | 75 | . | .
S=C(c1ccc(-c2ccc(Cl)cc2Cl)o1)N1CCCCC1 | 72 | . | 62 | . | .
COc1ccc(NC(=O)C(=O)N/N=C/c2cc(C)n(-c3cccc(Cl)c3Cl)c2C)c(OC)c1 | . | . | 72 | . | .
CN(C)S(=O)(=O)N(CC(=O)Nc1cccc(F)c1)c1ccccc1 | 57 | . | . | . | .
Cc1ccc(C(=O)Nc2ccc(S(=O)(=O)N3CCc4ccccc43)cc2)o1 | 74 | . | . | . | .
CCOc1cc(/C=C(/C#N)c2nc3ccccc3[nH]2)ccc1Oc1ccc([N+](=O)[O-])cn1 | . | . | . | . | .
CCOC(=O)c1ccccc1NC(=O)CN(c1ccccc1OC)S(C)(=O)=O | . | . | . | . | .
CCCc1nc2sc3c(SCC(=O)NCc4ccco4)ncnc3c2c2c1CCC2 | . | . | . | . | .
CC(C)c1ccc(CNC(=O)CSCC(=O)Nc2ccc3ccccc3c2)cc1 | . | . | . | . | .
CCOC(=O)c1oc2cccc(O)c2c1CN(Cc1ccccc1)C(C)=O | . | . | 66.9 | . | .
CCn1nc(C(=O)N[C@@H](CCSC)c2nc3ccccc3[nH]2)c2ccccc2c1=O | 96 | . | 64 | . | .
O=S(=O)(N1CCCCC1)n1c(Cc2ccccc2)nc2ccccc21 | 68.4 | . | 85.3 | . | .
SMILES | CYP2C9 inhib | CYP2C9 activ | CYP2C19 inh | Cav32 inh | CYP2C19 act
CC12/C(=N/O)C3C4CC5C3/C(=N/O)C1C5C42 (stereo not drawn) | . | . | . | . | .
COc1ccc(Cn2nc(C)n(N(C)c3ncc(C(F)(F)F)cc3Cl)c2=O)cc1 | . | . | 53 | . | .
Cc1oc2c(C)c3oc(=O)c4c(c3cc2c1C)CCCC4 | 50 | . | 96 | . | .
CCC(=O)Nc1cc(C(F)(F)F)ccc1N1CCOCC1 | . | . | . | . | .
CCC1(C)Cc2c(sc(NC(=O)CCC(=O)O)c2C#N)CO1 (stereo not drawn) | . | . | . | / | .
COc1nc2ccccc2c(=O)n1OCC(C)C | . | . | 82.4 | / | .
CCN(CC)C(=O)C1=C(C)NC(=O)NC1c1c(F)cccc1Cl (stereo not drawn) | . | . | . | / | .
CC(C)N(CCCNC(=O)CC1Oc2ccccc2NC1=O)Cc1ccccc1 (stereo not drawn) | . | . | . | . | .
CC(=O)N(C)C1(c2nnnn2CCOC(=O)Nc2cccc3ccccc23)CCCC1 | . | . | . | . | .
CC(=O)C(CC(=O)N1CCCc2ccccc21)C(=O)Nc1ccc(F)cc1 (stereo not drawn) | . | . | 71.3 | . | .
COc1ccc(C2SCC(=O)N2CCCN(C)C)cc1 (stereo not drawn) | . | . | . | . | .
O=S(=O)(c1ccc(F)cc1)n1ccc(-c2cccc(OCc3c(F)cccc3Cl)c2)n1 | 88 | . | . | . | .
